From PubChem
The list is not random: actives were taken first. Their share in the collection is about 2.8%.
MsrA inh – bovine MsrA inhibition; purified bovine MsrA, absorbance read-out; inhibition, % at 15.5 µM; AID 651718; hit rate 0.75% among 360,000; in the data active = inhibition above about 4.5%
bovine MsrA act – activates bovine MsrA enzyme | AID 602163 | activation, % at 10.6 µM | purified bovine MsrA, absorbance read-out | hit rate 0.3% among 360,000; in the data active = activation above about 7.5%
HGIII-sPLA2 inh – Inhibits HGIII-sPLA2 liposome hydrolysis, primary screen | Q9NZ20 | QFRET BODIPY PC-A2 liposome hydrolysis, fluorescence | inhibition, % at 12.2 µM | hit rate 0.56% among 370,000 | AID 743126;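 active = inhibition above mean plus 3 SD of compounds lying within the high and low control bounds, cut at about 19% in these data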
Target sequence (Q9NZ20 whole entry, looked up): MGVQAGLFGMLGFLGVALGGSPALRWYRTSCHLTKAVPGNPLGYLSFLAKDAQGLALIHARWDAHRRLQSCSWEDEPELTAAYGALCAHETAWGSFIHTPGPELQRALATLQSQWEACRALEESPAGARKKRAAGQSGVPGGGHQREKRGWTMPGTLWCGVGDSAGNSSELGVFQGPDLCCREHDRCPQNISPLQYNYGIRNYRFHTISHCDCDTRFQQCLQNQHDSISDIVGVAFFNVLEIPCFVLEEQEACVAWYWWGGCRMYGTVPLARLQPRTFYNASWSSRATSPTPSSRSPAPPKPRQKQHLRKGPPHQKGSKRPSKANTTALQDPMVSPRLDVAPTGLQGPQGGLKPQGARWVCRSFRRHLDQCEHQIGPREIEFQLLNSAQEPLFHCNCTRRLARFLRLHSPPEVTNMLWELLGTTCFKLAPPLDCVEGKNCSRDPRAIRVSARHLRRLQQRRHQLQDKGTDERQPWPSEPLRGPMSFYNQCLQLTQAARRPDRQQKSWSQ
rCAG binder – molecules binding r(CAG) RNA repeats; AID 651821; r(CAG) RNA repeat, TO-PRO-1 dye displacement fluorescence; inhibition, % at 3 µM; hit rate 1.3% among 370,000;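 active = inhibition above the plate cutoff, the mean of all test compounds on that plate plus 3 SD, cut at about 35% in these data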;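 also: higher means more dye released from RNA so lower well fluorescence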
Large screens that a line does not name were inactive.

N#CCC[C@@H]1CC[C@]2(CCCN(C(=O)c3ccno3)C2)O1	none (no result: MsrA inh, bovine MsrA act)
Cc1ccc(/C=N/N=C2/NC(=O)C(CC(=O)Nc3ccc(Cl)cc3)S2)o1 (configuration not stated)	none
Cc1cc(C)c(NC(=O)C2CCC(=O)N2)c(C)c1 (configuration not stated)	none
CC(C1CC1)N(Cc1ccccc1)C(=S)Nc1ccccc1 (configuration not stated)	none
O=C(Nc1cccnc1)c1ccc([N+](=O)[O-])s1	bovine MsrA act 13.4
Cc1ccc(NC(=O)/C(=C\C=C\c2ccccc2)NC(=O)c2ccccc2)cc1	none
CCOC(=O)C1CC(=O)c2cc(OC)c(OC)cc2C1 (configuration not stated)	none
Nc1nnc(CC(=O)N/N=C/c2ccc(-c3ccc(F)cc3)o2)s1	MsrA inh 6.1
Cc1c(Cc2ccccc2)c(=O)oc2c(C)c(OCc3nn[nH]n3)ccc12	rCAG binder 58.9
Cc1ccsc1/C=C(\C(=O)c1ccc(OC(C)C)cc1)c1nc2ccccc2o1	MsrA inh 4.6
Nc1ncc(Br)cc1S(=O)(=O)NCCC(=O)NCCc1ccccc1	none
Cn1c(=O)c(=O)n(C)c2cc([N+](=O)[O-])c([N+](=O)[O-])cc21	MsrA inh 5.1
CC1(C)Cc2c(cnn2-c2ccc(F)cc2)C(NC(=O)CN2CCCC2=O)C1 (configuration not stated)	none
Cc1oc2cc([N+](=O)[O-])c(O)c([N+](=O)[O-])c2c1C(=O)c1ccc(Cl)cc1	rCAG binder 35.6
O=C1CCCC(O)=C1C=Nc1ccc(O)cc1	MsrA inh 4.6
CC1(C(=O)NS(=O)(=O)c2ccc(Cl)s2)CCN1C(=O)C1CCCCC1 (configuration not stated)	none
N#C/C(=C\c1ccc(-c2ccccc2[N+](=O)[O-])o1)C(=O)Nc1nc(-c2cccs2)cs1	rCAG binder 49.5
Cc1ccc(S(=O)(=O)Nc2nc3ccccc3nc2NCC2CCCO2)cc1C (configuration not stated)	rCAG binder 41.9
O=C(Nc1cccc(NC(=O)c2ccccc2Cl)c1)c1cccs1	none
COc1ccc(/C=C2\SC(=O)N(CCNC(=O)C3CC4C=CC3C4)C2=O)cc1 (configuration not stated)	none
Cc1cc(C(=O)N/N=C/C=C/c2ccc3c(c2)OCO3)n[nH]1	MsrA inh 8.9
COc1cc(/C=C(\C#N)C(=O)c2ccc(O)c(O)c2)cc(I)c1O	MsrA inh 4.6, rCAG binder 40.2
S=c1[nH]nc(-c2cc3c(s2)-c2ccccc2CC3)o1	rCAG binder 47.6
CCNC(=O)C1(C)CCN1Cc1cc(-c2ccccc2)n(C)n1 (configuration not stated)	none
CCOC(=O)C1Nc2ccccc2C2C(O)C(O)CC12 (configuration not stated)	rCAG binder 43.2
CCCCC[n+]1cccc2c3ccccc3ccc21	none
O=C(Oc1cc2oc(=O)cc(-c3ccccc3)c2cc1Cl)C1CCCCC1	MsrA inh 18.0
COc1cccc(/C=C/C(=O)OCC(=O)c2c[nH]c3ccccc23)c1OC	none
CC(=O)C1=C(O)C=C(c2ccco2)CC1c1ccco1 (configuration not stated)	MsrA inh 4.8
O=c1nc(Nc2ccccc2)oc2ccccc12	none
Cc1ccc(C(=O)Nc2ccc([N+](=O)[O-])cn2)o1	MsrA inh 4.6
O=C(O)C/C(=C\c1cc(Br)cs1)c1nc2ccccc2o1	MsrA inh 4.6
CCC[n+]1c2ccccc2cc2ccccc21	HGIII-sPLA2 inh 29.3
COCCN(C(=O)CSc1nnc(-c2ccc(C)c(C)c2)o1)c1c(N)n(CC(C)C)c(=O)[nH]c1=O	none
Cc1ccc(NC(=S)NNC(=O)Nc2ccccc2)cc1	none
O=C1NN(c2ccc(Br)cc2)C(=O)/C1=C\c1ccc(O)cc1O	rCAG binder 45.9
O=C(O)CCN1C(=O)/C(=C2\C(=O)N(Cc3ccccc3Cl)c3ccccc32)SC1=S	none
CCSc1n[nH]c(=S)s1	bovine MsrA act 8.5
c1ccc2c(c1)nc(N1CCOCC1)c1nncn12	MsrA inh 4.6
Cc1cccc(-n2c(O)c(/C=N/NC(=O)c3ccccc3Cl)c3ccccc3c2=O)n1	none
CC(=O)c1ccc(OC(C)C)c(CSC(=N)N)c1	none
O=C(/C=C/c1ccco1)NC(=S)Nc1cc(-c2nc3ccccc3s2)ccc1Cl	rCAG binder 45.8
O=C(CCNc1n[nH]c(=O)[nH]c1=O)N/N=C\c1cccc(OCc2ccccc2)c1	none
CN1CCN(C(c2ccc(Br)cc2)c2cc(Cl)c3cccnc3c2O)CC1 (configuration not stated)	HGIII-sPLA2 inh 20.3
Cc1ccc(NS(=O)(=O)c2cccc(C(=O)N3CCN(c4ncccn4)CC3)c2)cc1	none
CN(CCO)c1ccc(C=NNc2ccc([N+](=O)[O-])cc2S(=O)(=O)Nc2ccccc2C(=O)O)cc1	rCAG binder 90.8
CCCn1ncc(CN2CCC(n3nccc3NC(=O)c3ccccc3OC)CC2)c1C	none
